According to the supplement of paper PMC6135742:
Several values for one entry are separate records, joined by “and”; a condition that tells them apart may be missing. Equal entries are not always repeated. Structures can show the parent of a compound that is named as a salt. ± gives the standard deviation of the averaged measurements. Over roughly 2,600 compounds, “MBP+ mature oligodendrocyte number relative to DMSO vehicle control” has its median near -0.34; the highest 2% begin near 13. The sample as a whole holds a higher share of the highest values than the screen did.

tested on: jimpy (Plp1 jimpy) mouse iPSC-derived oligodendrocyte progenitor cells; assay: MBP+ mature oligodendrocyte number relative to DMSO vehicle control (SDs above negative control mean); higher = more surviving jimpy oligodendrocytes (rescue); settings: 10 µM; 3 days
Experimental: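 Primary phenotypic screen of >3,000 bioactive compounds (Selleck L1700 and Sigma LO1280 libraries) at a single dose of 10 µM. Compounds were added to jimpy (Plp1 mutant) mouse iPSC-derived OPCs at the start of thyroid hormone-induced oligodendrocyte differentiation, one well per compound in 384-well plates. After 3 days cells were stained for MBP, Sox10 and DAPI and imaged with an Operetta system. MBP+ oligodendrocyte number and total cell number were expressed as the number of SDs above the mean of the DMSO negative control on the same plate (n=16 control wells per plate). Hits were defined as >=4 SD for oligodendrocytes and >=2 SD for total cells.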

Compared with `O=C1CCc2ccc(OCCCCN3CCN(c4cccc(Cl)c4Cl)CC3)cc2N1` [Aripiprazole], `O=C1Cc2cc(CCN3CCN(c4nsc5ccccc45)CC3)c(Cl)cc2N1` [Ziprasidone hydrochloride monohydrate] is higher in “MBP+ mature oligodendrocyte number” value: 5.11 for the first, 11.7 for the second.

Going from `O=C1Cc2cc(CCN3CCN(c4nsc5ccccc45)CC3)c(Cl)cc2N1` [Ziprasidone HCl] to `Fc1ccc2[nH]c(CN3CCN(c4ccccn4)CC3)cc2c1`, the “MBP+ mature oligodendrocyte number” value falls from 21.9 to -1.89.

Compared with `COc1ccc(-c2oc3c(CC=C(C)C)c(O)cc(O)c3c(=O)c2O)cc1` [Icaritin], `COc1ccc(Cl)cc1NC(=O)Nc1cc(C)nc2ccccc12` is lower in “MBP+ mature oligodendrocyte number” value: -3.18 for the first, -4.52 for the second.

Going from `COc1cc(N2CCC(N3CCN(C)CC3)CC2)ccc1Nc1ncc(Cl)c(Nc2ccccc2S(=O)(=O)C(C)C)n1` to `CCc1cc2c(cc1N1CCC(N3CCOCC3)CC1)C(C)(C)c1[nH]c3cc(C#N)ccc3c1C2=O`, the “MBP+ mature oligodendrocyte number” value rises from under -6.7 to -2.2.

Compared with `Cn1cnc2c(NCc3ccccc3)nc(NCCO)nc21` [Olomoucine], `CN(CCCOc1ccc(Cc2ccccc2)cc1)CCC(=O)O` is lower in “MBP+ mature oligodendrocyte number” value: 1.83 for the first, 0.896 for the second.

Compared with `CC(C)NCC(O)c1ccc(O)c(O)c1` (racemic) [(±)-Isoproterenol hydrochloride], `CC(Cc1ccc(O)c(O)c1)(NN)C(=O)O` (stereo not drawn) [S-(-)-Carbidopa] is lower in “MBP+ mature oligodendrocyte number” value: 0.225 for the first, -1.01 for the second.

First: Nc1cc2c(ncn2CCOCP(=O)(O)O)c(=O)[nH]1 [PMEG hydrate]
Second: Cn1cc(C2=C(c3cn(CCCSC(=N)N)c4ccccc34)C(=O)NC2=O)c2ccccc21 [Ro 31-8220 Mesylate]
The “MBP+ mature oligodendrocyte number” value of the first is higher: -1.5 for the first, -5.25 for the second.

First: O.O=[Si]=O.O=[Si]=O.O=[Si]=O.O=[Si]=O.[O]=[Mg].[O]=[Mg].[O]=[Mg]
Second: CNC(=O)CN(CCN(CCN(CC(=O)[O-])CC(=O)NC)CC(=O)[O-])CC(=O)[O-].[Gd+3] [Gadodiamide]
The “MBP+ mature oligodendrocyte number” value of the first is higher: -1.01 for the first, under -5.15 for the second.

Compared with `NC(N)=N/N=C/c1ccccc1Cl` [Sephin-1], `CCOC(=O)C(C)(C)Oc1ccc(Cl)cc1` [Clofibrate] is lower in “MBP+ mature oligodendrocyte number” value: 1.29 for the first, 0.667 for the second.

First: CCC(C)(C)c1ccc(CC(C)CN2C[C@@H](C)O[C@@H](C)C2)cc1 (stereo partly specified) [Amorolfine HCl]
Second: CC(C)(C)C(=O)C(Oc1ccc(Cl)cc1)n1ccnc1 (stereo unspecified) [Climbazole]
The “MBP+ mature oligodendrocyte number” value of the first is lower: 28.8 for the first, 38.6 for the second.

Compared with `O=C(O)CCCCC1CCSS1` (racemic) [(±)-alpha-Lipoic Acid], `C[C@H](CCC(=O)NCCS(=O)(=O)O)[C@H]1CC[C@H]2[C@@H]3[C@H](O)C[C@@H]4C[C@H](O)CC[C@]4(C)[C@H]3C[C@H](O)[C@]12C` [Sodium Taurocholate hydrate] is higher in “MBP+ mature oligodendrocyte number” value: -1.6 for the first, -0.433 for the second.

Going from `O=C(O)Cc1cccc(OCCCN(Cc2cccc(C(F)(F)F)c2Cl)CC(c2ccccc2)c2ccccc2)c1` to `CN(CC[C@@H](Oc1ccc(C(F)(F)F)cc1)c1ccccc1)CC(=O)[O-].[Li+]`, the “MBP+ mature oligodendrocyte number” value falls from 24.5 to 0.588.

Going from `CC1(C)CCC2=C(O1)c1ccccc1C(=O)C2=O` [beta-Lapachone] to `Cc1nccn1CC1CCc2c(c3ccccc3n2C)C1=O` (stereo unspecified) [Ondansetron HCl], the “MBP+ mature oligodendrocyte number” value rises from under -3.97 to 12.8.

Compared with `CC1(C)CCC2=C(O1)c1ccccc1C(=O)C2=O` [Beta-Lapachone], `Cn1cc(/C=C2\C(=O)Nc3cccnc32)c2ccccc21` is higher in “MBP+ mature oligodendrocyte number” value: -6.18 for the first, -3.63 for the second.

First: CC(C)(Oc1ccc(Cl)cc1)C(=O)O [Clofibric Acid]
Second: Clc1ccc(COC(Cn2ccnc2)c2ccc(Cl)cc2Cl)cc1 (stereo unspecified) [Econazole nitrate]
The “MBP+ mature oligodendrocyte number” value of the first is lower: 2.94 for the first, 5.37 for the second.

Going from `CCN(c1cc(-c2ccc(CN3CCOCC3)cc2)cc(C(=O)NCc2c(C)cc(C)[nH]c2=O)c1C)C1CCOCC1` to `Cc1cc(C)c(CNC(=O)c2cc(-c3ccc(CN4CCOCC4)cc3)cc3c2cnn3C2CCCC2)c(=O)[nH]1`, the “MBP+ mature oligodendrocyte number” value rises from 8.01 to 30.2.

First: CCCc1cc(C)[nH]c(=O)c1CNC(=O)c1cc(-c2ccc(N3CCN(C(C)C)CC3)nc2)cc2c1cnn2C(C)C
Second: O=C(Nc1ccc2c(c1)CCN(Cc1ncn[nH]1)C2)c1ccccc1-c1ccc(C(F)(F)F)cc1
The “MBP+ mature oligodendrocyte number” value of the first is lower: under -6.35 for the first, 2 for the second.

First: NC(=O)[C@@H](CCC(F)(F)F)N(Cc1ccc(-c2ncon2)cc1F)S(=O)(=O)c1ccc(Cl)cc1
Second: Cc1ccc(F)c(NC(=O)Nc2ccc(-c3cccc4[nH]nc(N)c34)cc2)c1 [Linifanib (ABT-869)]
The “MBP+ mature oligodendrocyte number” value of the first is higher: 4.21 for the first, -5.74 for the second.

First: CCn1c(=O)c2c(nc(/C=C/c3ccc(OC)c(OC)c3)n2C)n(CC)c1=O [Istradefylline]
Second: Cc1[nH]c2ccccc2c1CCNCc1ccc(/C=C/C(=O)NO)cc1 [Panobinostat (LBH589)]
The “MBP+ mature oligodendrocyte number” value of the first is higher: -4.18 for the first, under -6.7 for the second.

Going from `Clc1ccc(COC(Cn2ccnc2)c2ccc(Cl)cc2Cl)c(Cl)c1` (stereo unspecified) [Miconazole] to `Clc1ccc(C(Cn2ccnc2)OCc2c(Cl)cccc2Cl)c(Cl)c1` (stereo unspecified) [Isoconazole nitrate], the “MBP+ mature oligodendrocyte number” value rises from -1.9 to 22.9.

Going from `Clc1ccc(COC(Cn2ccnc2)c2ccc(Cl)cc2Cl)c(Cl)c1` (stereo unspecified) [Miconazole Nitrate] to `Cc1cc(NC(=O)Nc2ccc(N(C)C)cc2)c2cc(F)cc(F)c2n1`, the “MBP+ mature oligodendrocyte number” value rises from -3.62 to 29.4.

Going from `COc1ccc(C2(CNC(=O)c3ccc(NC(=O)c4ccco4)cc3)CCOCC2)cc1` to `c1ccc2c(c1)CCC[C@H]2Nc1nc2ccccc2[nH]1` [NS8593 hydrochloride], the “MBP+ mature oligodendrocyte number” value rises from -2.6 to -0.125.

Compared with `Nc1cc(Cl)c(NC2=NCCN2)c(Cl)c1` [p-Aminoclonidine hydrochloride], `C#C[C@]1(O)CC[C@H]2[C@@H]3CCc4cc(O)ccc4[C@H]3CC[C@@]21C` [Ethinyl Estradiol] is higher in “MBP+ mature oligodendrocyte number” value: -0.786 for the first, 0.433 for the second.

Going from `C#C[C@]1(O)CC[C@H]2[C@@H]3CCc4cc(OC)ccc4[C@H]3CC[C@@]21C` [Mestranol] to `C#C[C@]1(O)CC[C@H]2[C@@H]3CCC4=CC(=O)CC[C@@H]4[C@H]3CC[C@@]21C` [Norethindrone], the “MBP+ mature oligodendrocyte number” value falls from 12.8 to 6.57.

Going from `NC(=O)NO` [Hydroxyurea] to `CO[C@H]1C[C@@H]2CC[C@@H](C)[C@@](O)(O2)C(=O)C(=O)N2CCCC[C@H]2C(=O)O[C@H]([C@H](C)C[C@@H]2CC[C@@H](O)[C@H](OC)C2)CC(=O)[C@H](C)/C=C(\C)[C@@H](O)[C@@H](OC)C(=O)[C@H](C)C[C@H](C)/C=C/C=C/C=C/1C` [Rapamycin (Sirolimus)], the “MBP+ mature oligodendrocyte number” value falls from 0.603 ± 0.14 to -5.74.

In the case of `Cn1cc(C2=C(c3ccc(Cl)cc3Cl)C(=O)NC2=O)c2ccccc21`, the “MBP+ mature oligodendrocyte number” value is reported as 22.4 and 12.6.
